This note sets out measurements from PubChem BioAssay AID435022 (Sanford-Burnham Center for Chemical Genomics, 2010).

Among all 330,000 compounds or so, about 1,100 (0.33%) were called active. Cut-off read from the data, not from the text of the source: active = inhibition above about 35%; inactive = the rest. This excerpt belongs to a sample that is enriched for actives.

The assay in a line: inhibitors of PMA/ionomycin-induced NF-kB reporter, 697 cells, primary screen, B-cell NF-kB inhibitor project, cell-based, luminescence, uHTS (AID 435022). Particulars: 697 B-cell NF-kB luciferase reporter, 16 h, at 4 µM, stronger effect = higher value. (In general: Reporter assays use an easily measured gene product as a stand-in for the process of interest.)
For orientation: inhibition means the drop in the measured response relative to a control, in per cent. Take `CCCCCCCCCCCCn1ccc(=N)cc1`: the inhibition was 90.6% (active).
`COC(=O)COc1cc(C)cc2oc(=O)c3c(c12)CCCC3`: the inhibition was 13.3% (inactive).
`COc1cc(-n2c(=S)[nH]c3ccc(C)cc3c2=O)c(Cl)cc1Cl`: the inhibition is -21.6% (inactive).
As for `CCOc1ccc(C2SCC(=O)Nc3c2c(C)nn3C2CCOC(C)(C)C2)cc1` (stereo not given), the inhibition is 24.3% (inactive).
The result for `CN1C2C=C(N(C(=O)c3ccc(Cl)cc3)c3ccccc3)CC1CC2` (stereo not given) reads -2.33% (inactive).
